This passage reports inhibition results from PubChem BioAssay AID2313 (Broad Institute, 2010).

What is called inhibition is the relative decrease from the control value, in per cent.

Hit rate of the full screen: of about 22,000 compounds, about 460 (2.1%) were called active. Roughly 2% stayed inconclusive and do not appear here. Only a selection was taken, and actives are over-represented in it overall. Unmarked numbers belong to inactive results.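 Rule for the calls: active = mean inhibition across valid replicates above about 65% (limit read from the data); inconclusive = mean under the limit, yet half or more replicates past it; inactive = the rest.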

This assay can be described thus: Hedgehog pathway signaling inhibitors, primary screen, luminescence, Shh-LIGHT2 cells, Gli-luciferase (AID 2313).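 Note: pathway switched on by Shh-conditioned medium diluted 1 in 25 in low serum.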 The following applies: Shh-LIGHT2 Gli-luciferase reporter, 30 h; active compounds read high.
As to `COc1ccc(NC(=O)Nc2ccc3c(c2)CC(=O)N([C@@H](C)CO)C[C@@H](C)[C@@H](CN(C)Cc2ccc(C(F)(F)F)cc2)O3)cc1`, the inhibition was 13.9%.
The same measure for `C[C@H](CO)N1C[C@H](C)[C@@H](CN(C)Cc2ccccc2)Oc2ccc(NC(=O)CCCN(C)C)cc2C1=O`: -0.759%; for `COC(NC(=O)c1ccccc1)(C(F)(F)F)C(F)(F)F`: -45.7%; for `C[C@H]1CN([C@@H](C)CO)C(=O)c2cccc(NC(=O)C3CC3)c2O[C@@H]1CN(C)S(=O)(=O)c1ccc(F)cc1`: -1.67%.
For `Cc1ccc(-c2c[n+](=O)c3c(n2[O-])CCC3)cc1`, the inhibition is -26.9%.
Regarding `Cc1cc(C(=O)Nc2cccc3c2O[C@@H](CN(C)Cc2ccncc2)[C@@H](C)CN([C@@H](C)CO)C3=O)n(C)n1`, the inhibition was -8.53%.
With `C[C@@H]1CN([C@H](C)CO)C(=O)Cc2cc(NC(=O)Nc3ccc(C(F)(F)F)cc3)ccc2O[C@H]1CN(C)Cc1ccc(-c2ccccc2)cc1` the figure was -14%.
With `C[C@@H]1CN([C@H](C)CO)C(=O)c2cccc(NS(=O)(=O)c3ccc(Cl)cc3)c2O[C@H]1CN(C)C(=O)NC1CCCCC1` the figure was -17%; with `COc1ccc(S(=O)(=O)Nc2cccc3c2O[C@H](CN(C)C(=O)NC(C)C)[C@H](C)CN([C@H](C)CO)C3=O)cc1`, 4.9%.
Consider `C[C@H]1CN([C@@H](C)CO)C(=O)Cc2cc(NC(=O)Nc3ccccc3)ccc2O[C@H]1CN(C)S(=O)(=O)c1cn(C)cn1`, for which the inhibition is -32.8%.
As for `COc1ccc(NC(=S)SC)cc1OC`, the inhibition was -54.6%.
For `CC1(C)CC[C@]2(C(=O)O)CC[C@]3(C)C(=CCC4[C@@]5(C)CC[C@H](OC6O[C@H](CO)[C@@H](O)[C@H](O[C@@H]7O[C@H](CO)[C@@H](O)[C@H](O)[C@H]7O)[C@H]6O)C(C)(C)C5CC[C@]43C)[C@@H]2C1` (stereo not given in full), the inhibition is 107% (active).
Turning to `C[C@@H]1CN([C@@H](C)CO)C(=O)c2cccc(NC(=O)c3nc4ccccc4s3)c2O[C@@H]1CN(C)Cc1ccc(Cl)c(Cl)c1`, the inhibition was -17.7%.
`O=C(Nc1ccccc1)Nc1cc(C2CC2)nn1-c1ccccc1`: the inhibition was -37.7%.
Turning to `COc1ccc(NC(=O)N(C)C[C@@H]2Oc3c(NC(=O)c4ccc(-c5nccs5)cc4)cccc3C(=O)N([C@H](C)CO)C[C@@H]2C)cc1`, the inhibition is 20.7%.
Take `COc1ccc(NC(=O)Nc2cccc3c2O[C@H](CN(C)C(=O)Nc2cccc4ccccc24)[C@H](C)CN([C@H](C)CO)C3=O)cc1`: the inhibition is -19.9%.
For the molecule `C[C@H]1CN([C@@H](C)CO)C(=O)c2cccc(NS(=O)(=O)c3cccs3)c2O[C@H]1CN(C)C(=O)Nc1ccccc1`, the inhibition was 26.6%.
On to `C[C@@H]1CCCCO[C@@H](CN(C)C(=O)CCC(F)(F)F)[C@@H](C)CN([C@H](C)CO)C(=O)c2cc(NC(=O)Nc3ccccc3)ccc2O1`, for which the inhibition is -0.845%.
As for `C[C@@H]1CN([C@H](C)CO)C(=O)c2cccc(N(C)C)c2O[C@H]1CN(C)S(=O)(=O)c1cn(C)cn1`, the inhibition is 3.08%.
With `Cc1ccc2nc(Nc3ccccc3)cc(C)c2c1` the figure was 72.3% (active); with `S=c1nc2c(cnn2-c2ccccc2)c(Nc2ccccc2)[nH]1`, -7.49%.
For the molecule `COc1ccc(CN2C(=O)CC(Cc3ccc(C)cc3)C2=O)cc1OC` (stereo not given), the inhibition was 4.43%.
On to `C[C@@H]1CN([C@H](C)CO)C(=O)c2cc(NC(=O)c3ccncc3)ccc2O[C@H]1CN(C)Cc1ccc(Oc2ccccc2)cc1`, for which the inhibition was 73.2% (active).
With `CC1(C)CC[C@@]2(C(=O)O)C(C1)C1=CCC3[C@@]4(C)CC[C@H](O)C(C)(C)C4CC[C@@]3(C)[C@]1(C)C[C@H]2O` (stereo not given in full) the figure was -24.6%.
The same measure for `C=CC1(C)C=C2CCC3C(C)(C)C(O[C@@H]4O[C@@H](CO)[C@H](O)[C@H]4O)CCC3(C)C2CC1O[C@@H]1O[C@H](C)[C@@H](OC)[C@H](O)[C@H]1O` (stereo not given in full): -27.2%; for `C/C=C(/C)C(=O)O[C@H]1CC(C)(C)C[C@H]2C3=CCC4[C@@]5(C)CC[C@H](O[C@@H]6O[C@H](C(=O)O)[C@@H](O[C@@H]7O[C@H](CO)[C@H](O)[C@H](O)[C@H]7O[C@@H]7O[C@H](CO)[C@@H](O)[C@H](O)[C@H]7O)[C@H](O)[C@H]6O[C@@H]6O[C@@H](C)[C@H](O)[C@@H](O)[C@H]6O)C(C)(C)C5CC[C@@]4(C)[C@]3(C)[C@@H](OC(C)=O)[C@@H](O)[C@@]12COC(C)=O` (stereo not given in full): 97.7% (active).
The same measure for `COc1ccc(NC(=O)N(C)C[C@H]2Oc3c(NC(=O)NC(C)C)cccc3C(=O)N([C@@H](C)CO)C[C@H]2C)cc1`: -18.8%.
With `CC(C)NC(=O)N(C)C[C@@H]1Oc2ccc(NS(=O)(=O)c3cn(C)cn3)cc2C(=O)N([C@@H](C)CO)C[C@@H]1C`, the inhibition is 8%.
Take `C1=C(c2cccs2)CC(c2cccs2)=NN=C1c1cccs1`: the inhibition is -1.01%.
As to `O=c1c2ccccc2c(-c2ccccc2)nn1Cc1ccccc1`, the inhibition is 9.85%.
With `C[C@H]1CN([C@@H](C)CO)C(=O)Cc2cc(NS(C)(=O)=O)ccc2O[C@@H]1CN(C)CC1CC1` the figure was 70.7% (active); with `Cc1ccc(NC(=O)c2cccc(N(C)C)c2)cc1NC(=O)c1ccc(O)cc1`, 83.8% (active).
Regarding `C[C@@H]1CN([C@H](C)CO)C(=O)Cc2cc(NC(=O)C3CCCCC3)ccc2O[C@@H]1CN(C)S(C)(=O)=O`, the inhibition was -14.6%.
Turning to `COc1ccc(NC(=O)Nc2ccc3c(c2)C(=O)N([C@@H](C)CO)C[C@H](C)[C@H](CN(C)CC2CCCCC2)O3)cc1`, the inhibition was -5.89%.
On to `C[C@H]1CN([C@@H](C)CO)C(=O)Cc2cc(NC(=O)Cc3ccccc3)ccc2O[C@@H]1CN(C)S(=O)(=O)c1ccc(Cl)cc1`, for which the inhibition was 22.7%.
With `C[C@H]1CN([C@@H](C)CO)C(=O)c2cc(NC(=O)Nc3ccccc3)ccc2O[C@H]1CN(C)S(C)(=O)=O` the figure was -21%; with `Cc1ccc2nc(C)c3c(c2c1)N(c1ccccc1)CC3`, 34.9%; with `COc1c2c(cc3occ(-c4ccc5c(c4)OCO5)c(=O)c13)OC(C)(C)C=C2`, 79.6% (active).
In the case of `Cc1ccc(-n2nnnc2-c2cnn(-c3ccccc3)c2C)cc1`, the inhibition is 88.7% (active).
The same measure for `CC(C)(C)c1ccc(-c2[nH]nc(NC(=O)c3ccccc3Cl)c2Br)cc1`: 25.9%; for `COc1ccc(CN(C)C[C@H]2Oc3c(NS(=O)(=O)c4ccccc4)cccc3C(=O)N([C@H](C)CO)C[C@@H]2C)cc1`: -36.7%.
Regarding `C[C@H](CO)N1C[C@H](C)[C@H](CN(C)C(=O)Nc2ccc(C(F)(F)F)cc2)Oc2ccc(N(C)C)cc2CC1=O`, the inhibition was -27.1%.
Consider `C[C@@H]1CCCCO[C@H](CN(C)C(=O)NC2CCCCC2)[C@@H](C)CN([C@H](C)CO)C(=O)c2cc(NS(C)(=O)=O)ccc2O1`, for which the inhibition was -30.2%.
In the case of `COc1ccc(NC(=O)N(C)C[C@@H]2Oc3c(NC(=O)NC4CCCCC4)cccc3C(=O)N([C@H](C)CO)C[C@H]2C)cc1`, the inhibition was -15.5%.
With `CC(C)NC(=O)N(C)C[C@@H]1Oc2c(NC(=O)c3cnccn3)cccc2C(=O)N([C@@H](C)CO)C[C@@H]1C` the figure was 2.03%; with `CC(C)(C)c1ccc(Cn2c(=N)n(CC(=O)O)c3ccccc32)cc1`, -5.52%.
With `O=C(CSc1nnc2n1CCCN2)c1ccccc1` the figure was -28.2%; with `CC1OC(OC2C(OC3C(O[C@H]4CC[C@@]5(C)C(CC[C@]6(C)C5CC=C5[C@@H]7CC(C)(C)C[C@@H](O)[C@]7(C)CC[C@]56C)C4(C)C)OC(C(=O)O)C(O)C3O)OC(CO)C(O)C2O)C(O)C(O)C1O` (stereo not given in full), 7.2%.
`COc1ccc(S(=O)(=O)Nc2cccc3c2O[C@@H](CN(C)S(=O)(=O)c2ccccc2)[C@@H](C)CN([C@@H](C)CO)C3=O)cc1`: the inhibition was -0.37%.
Consider `Cc1cc(=O)oc2cc(OCc3cccc(F)c3)ccc12`, for which the inhibition was -75.4%.
Consider `COc1ccc(S(=O)(=O)Nc2cccc3c2O[C@H](CN(C)C(=O)Nc2cccc4ccccc24)[C@H](C)CN([C@@H](C)CO)C3=O)cc1`, for which the inhibition is 46.2%.
Take `CC(C)NC(=O)N(C)C[C@H]1Oc2c(NS(=O)(=O)c3ccc(Cl)cc3)cccc2C(=O)N([C@@H](C)CO)C[C@H]1C`: the inhibition is 3.77%.
The same measure for `COc1ccc(S(=O)(=O)N(C)C[C@H]2Oc3ccc(NC(=O)C4CC4)cc3CC(=O)N([C@@H](C)CO)C[C@@H]2C)cc1`: -32.4%.
For the molecule `O=C(CCCCn1cnc2ccccc21)c1ccccc1`, the inhibition was -10.1%.
On to `C[C@@H]1CCCCO[C@H](CN(C)C(=O)NC2CCCCC2)[C@@H](C)CN([C@H](C)CO)C(=O)c2cc(NC(=O)CCC(F)(F)F)ccc2O1`, for which the inhibition was 20.6%.
For the molecule `C[C@H]1CN([C@@H](C)CO)C(=O)Cc2cc(NC(=O)CCC(F)(F)F)ccc2O[C@H]1CN(C)C(=O)NC1CCCCC1`, the inhibition is -30.3%.
`C[C@@H]1CN([C@@H](C)CO)C(=O)Cc2cc(NC(=O)Nc3ccc4c(c3)OCO4)ccc2O[C@@H]1CN(C)S(=O)(=O)c1ccc(Cl)cc1`: the inhibition is 38.3%.
In the case of `C[C@H]1CN([C@@H](C)CO)C(=O)Cc2cc(NC(=O)C3CC3)ccc2O[C@H]1CN(C)S(=O)(=O)c1ccc(Cl)cc1`, the inhibition is 30.4%.
With `C[C@@H]1CN([C@H](C)CO)C(=O)Cc2cc(NS(=O)(=O)c3ccc(Cl)cc3)ccc2O[C@H]1CN(C)S(=O)(=O)c1cccs1` the figure was -21.8%.
For the molecule `CC(=O)Nc1ccc(Nc2c3c4c(cccc4[nH]c2=O)C(=O)c2ccccc2-3)cc1`, the inhibition is 88.2% (active).
Regarding `CC(C)NC(=O)N(C)C[C@H]1Oc2c(NC(=O)c3ccncc3)cccc2C(=O)N([C@@H](C)CO)C[C@H]1C`, the inhibition was 10.7%.
With `COc1ccc(NC(=O)Nc2ccc3c(c2)CC(=O)N([C@H](C)CO)C[C@H](C)[C@H](CN(C)S(=O)(=O)c2ccc(OC)cc2)O3)cc1` the figure was 15.7%; with `COCc1nc2c([nH]1)C(c1ccccc1COc1ccc(Cl)cc1)C(C#N)=C(N)O2` (stereo not given), -16.6%.
`CC1(C)CC[C@]2(C(=O)O[C@@H]3O[C@H](CO)[C@@H](O)[C@H](O)[C@H]3O)CC[C@]3(C)C(=CCC4[C@@]5(C)CC[C@H](O[C@@H]6O[C@H](C(=O)O)[C@@H](O[C@@H]7OC[C@H](O)[C@H](O)[C@H]7O)[C@H](O)[C@H]6O)C(C)(C)C5CC[C@]43C)C2C1` (stereo not given in full): the inhibition is 35.4%.
For the molecule `Cc1noc(C)c1NC(=O)Nc1ccc2c(c1)C(=O)N([C@@H](C)CO)C[C@H](C)[C@H](CN(C)S(=O)(=O)c1ccc(Cl)cc1)O2`, the inhibition is -26.2%.
For `CCN1C(=O)c2cccc3c(NC(=S)NC(=O)c4ccccc4)ccc1c23`, the inhibition was 86.3% (active).
With `O=C(O)CCC(=O)N(Cc1ccccc1)Cc1cn(-c2ccccc2)nc1-c1cccnc1`, the inhibition was -8.01%.
With `Cc1ccc(S(=O)(=O)Nc2ccc3c(c2)C(=O)N([C@H](C)CO)C[C@@H](C)[C@H](CN(C)Cc2ccccc2)O3)cc1`, the inhibition is 15.5%.
`C/C=C(/C)C(=O)O[C@H]1CC(C)(C)C[C@H]2C3=CCC4[C@@]5(C)CC[C@H](O[C@@H]6O[C@H](C(=O)O)[C@@H](O[C@@H]7O[C@H](CO)[C@H](O)[C@H](O)[C@H]7O[C@@H]7O[C@H](CO)[C@@H](O)[C@H](O)[C@H]7O)[C@H](O)[C@H]6O[C@@H]6O[C@@H](C)[C@H](O)[C@@H](O)[C@H]6O)C(C)(C)C5CC[C@@]4(C)[C@]3(C)[C@@H](O)[C@@H](O)[C@@]12CO` (stereo not given in full): the inhibition was 99.7% (active).
The same measure for `CC1(C)C2CC[C@]3(C)C(C(=O)C=C4[C@@H]5C[C@@](C)(C(=O)O)CC[C@]5(C)CC[C@]43C)[C@@]2(C)CC[C@@H]1O` (stereo not given in full): 66.5% (active).
